# Activity calls are given as the source filed them. Unless noted, no rule for the calls is given here.
# How the values were obtained:
# [1] = test system: XIP peptide (Xip251-270) binding; assay: small-molecule binders of XIP peptide, primary screen, biochemical, small-molecule microarray, fluorescence 635/667 nm, 0.1 µg/mL protein (AID 1182); details: fluorescent protein binding, 635 nm, higher = more signal, called active from +8 up or from −8 down
# XIP peptide (Xip251-270) = assay: small-molecule binders of XIP peptide, primary screen, biochemical, small-molecule microarray, fluorescence 635/667 nm, 0.5 µg/mL protein (AID 1183); details: small-molecule microarray binding, fluorescence 635 nm; higher = more signal
# [2] = Plasmodium falciparum growth inhibition, primary screen, strain 3D7, DAPI fluorescence, 100 nL (AID 1184);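 also: parasites grown inside human red blood cells in medium with human serum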; details: P. falciparum 3D7 growth, 3 d, higher = more signal
# [3] = molecular target: Homeobox protein Hox-A13 (Mus musculus) (UniProt Q62424); assay: inhibitors of HoxA13-DNA binding, primary screen, biochemical, fluorescence polarization, labeled oligonucleotide (AID 1185); details: 15 min, higher = more signal, called active from +8 up or from −8 down
# [4] = inhibitors of hydroxyurea-induced Chk1 phosphorylation, primary screen, imaging, HeLa, phospho-Chk1 antibody, percent positive cells (AID 1186); details: hydroxyurea-induced phospho-Chk1 immunofluorescence imaging, higher = more signal
# [5] = inhibitors of hydroxyurea-induced Chk1 phosphorylation, primary screen, imaging, HeLa, phospho-Chk1 nuclear intensity (AID 1187); details: hydroxyurea-induced phospho-Chk1 immunofluorescence imaging, higher = more signal
# Chain of Homeobox protein Hox-A13 (Mus musculus) (Q62424 whole entry, looked up): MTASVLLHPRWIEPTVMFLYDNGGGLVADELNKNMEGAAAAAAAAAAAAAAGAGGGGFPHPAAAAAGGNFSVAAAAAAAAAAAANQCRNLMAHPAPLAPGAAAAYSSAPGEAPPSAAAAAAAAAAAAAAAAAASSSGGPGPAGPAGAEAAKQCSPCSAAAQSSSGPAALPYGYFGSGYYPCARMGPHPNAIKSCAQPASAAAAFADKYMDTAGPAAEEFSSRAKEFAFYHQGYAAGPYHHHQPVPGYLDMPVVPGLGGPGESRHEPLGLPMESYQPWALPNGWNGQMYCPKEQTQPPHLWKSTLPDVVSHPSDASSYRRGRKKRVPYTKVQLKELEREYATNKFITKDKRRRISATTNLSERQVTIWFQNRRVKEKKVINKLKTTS
SMILES,composite z-score [1],composite z-score (XIP peptide (Xip251-270)),z-score [2],z-score [3],z-score [4],z-score [5]
O=C(Nc1cc(Br)ccc1C(=O)NCc1cccc(O)c1)c1ccccc1,2.11 (inactive),0.597,-0.64,-0.429 (inactive),0.0071 (inactive),-0.27 (inactive)
C=C(/C(=C/C[C@@H](OC(=O)c1ccncc1)c1cccc(OCCO)c1)c1cc(C(=O)OC)ccc1OC)C(C)C,0.577 (inactive),0.723,-3.13,-3.8 (inactive),-0.185 (inactive),-0.235 (inactive)
CO[C@H]1O[C@H](CO)[C@@H](OC(=O)Nc2cccc(F)c2)[C@H](OC(=O)Nc2ccc3c(c2)OCO3)[C@H]1OC(=O)Nc1ccc2c(c1)OCO2,1.87 (inactive),0.813,-1.34,-7.92 (inactive),-0.178 (inactive),0.0427 (inactive)
C[N+](C)(C)CCCCCCNC(=O)[C@@H]1C[C@@H]2C(=O)NCC(=O)N2[C@@H]1c1ccc(O)cc1,0.842 (inactive),0.87,0.627,-1.98 (inactive),1.34 (inactive),0.992 (inactive)
COc1ccc([Si](C)(C)[C@@H]2[C@@H](CCO)O[C@]3(C(=O)N(Cc4ccccc4)c4ccc(N5CCCCC5=O)cc43)[C@H]2C)cc1,2.38 (inactive),0.565,-2.89,-4.29 (inactive),-1.71 (inactive),-1.73 (inactive)
CCCCC(=C=CC[C@H](O)c1cccc(OCCO)c1)C[C@H](O)COCc1ccccc1,1.4 (inactive),0.752,-1.88,-4.78 (inactive),-0.0835 (inactive),0.0554 (inactive)
COCC(=C=CC[C@@H](O)c1ccccc1OCCO)C[C@@H](O)c1ccccn1,0.416 (inactive),0.76,-0.991,-6.18 (inactive),0.413 (inactive),0.289 (inactive)
C=CCOC(=O)[C@@H]1[C@H]2C(=O)O[C@H](c3ccccc3)[C@H](c3ccccc3)N2[C@H](c2ccc(OCCOC(=O)[C@@H]3C[C@@H]4C(=O)N[C@@H](CCCCNC(C)=O)C(=O)N4[C@@H]3c3ccc(O)cc3)cc2)[C@@]12C(=O)Nc1ccc(I)cc12,0.0787 (inactive),0.794,-1.61,-0.385 (inactive),0.552 (inactive),0.882 (inactive)
CC(C)N1C(=O)c2ccccc2[C@](C)(C(=O)O)[C@@H]1c1ccc(CO)cc1,0.202 (inactive),0.0967,0.859,-1.63 (inactive),0.113 (inactive),0.318 (inactive)
CC(C)C(CO)N1C(=O)[C@@H]2[C@H]3C(=O)OCC=C[C@H]3OC23C=CCN(Cn2nnc4ccccc42)C(=O)[C@@H]13 (some centres not stated),-0.406 (inactive),-0.705,-0.229,-3.05 (inactive),0.123 (inactive),0.11 (inactive)
COC(=O)[C@@]1(Cc2ccc(F)cc2)[C@@H]2[C@@H](CC(=O)[C@H]2CC(=O)C(=O)N2CCCC2)CN1C(=O)c1ccccc1,0.112 (inactive),0.663,-1.44,-2.66 (inactive),0.853 (inactive),1.01 (inactive)
CN1C(=O)C2C=CC(C(O)C3CCCCC3)N(N(c3ccccc3)c3ccccc3)C2C1=O (configuration not stated),-0.119 (inactive),0.63,0.721,-4.01 (inactive),0.74 (inactive),-0.024 (inactive)
COc1ccc(C(=O)Nc2ccc(CN3C(=O)[C@]4(O[C@H](CCn5cc([C@H](O)c6ccccc6)nn5)[C@@H]([Si](C)(C)c5ccc(OC)cc5)[C@@H]4C)c4ccccc43)cc2)cc1,-0.211 (inactive),-0.0268,-2.7,0.564 (inactive),0.107 (inactive),0.168 (inactive)
[N-]=[N+]=Nc1ccccc1[C@H]1OC(c2ccc(OCCCO)cc2)=N[C@@]1(Cc1ccccc1)C(=O)NCc1ccccc1,1.39 (inactive),0.596,-2.24,-2.71 (inactive),-0.684 (inactive),-0.5 (inactive)
[N-]=[N+]=NCc1ccccc1C[C@]1(C(=O)NCCN2CCOCC2)N=C(c2ccc(OCCCO)cc2)O[C@H]1c1ccccc1,0.786 (inactive),0.817,-2.42,-6.23 (inactive),0.0479 (inactive),0.228 (inactive)
COCCOC(=O)N1C(=O)[C@@]2(c3ccccc31)[C@H](c1ccccc1OCCO)N1[C@H](c3ccccc3)[C@H](c3ccccc3)OC(=O)[C@H]1[C@@H]2C(=O)N1CCc2cc(OC)c(OC)cc2C1,0.159 (inactive),0.84,-2.46,-2.43 (inactive),-0.453 (inactive),-0.193 (inactive)
C[N+](C)(C)CCCC[C@@H]1NC(=O)[C@H]2C[C@@H](C(=O)NCCCCCCN)[C@@H](c3cccc(OCCO)c3)N2C1=O,1.25 (inactive),0.527,-0.997,-2.38 (inactive),-0.699 (inactive),-0.146 (inactive)
